Experimental data reported in PubChem BioAssay AID2546 (National Center for Advancing Translational Sciences (NCATS), 2010).
Hit rate of the full screen: of about 310,000 compounds, about 11,000 (3.5%) were called active. About 8% were inconclusive and are not listed. What follows is part of a selection rich in actives, with near analogues and random picks from the rest. A call without a number means that no potency is given here. Unmarked numbers belong to inactive results. Calls follow the shape of the dose curve; as a rule, active = well fitted inhibition curve with a large enough effect; inconclusive = small, poorly fitted or top-dose-only effect, or effect the other way; inactive = flat fitted curve, though single readings scatter.

Test: VP16 counterscreen qHTS for inhibitors of ROR gamma transcriptional activity;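 also: Gal4-VP16 expression switched on by copper sulfate through the metallothionein promoter; nearly all actives have a fitted effect of over 50% in size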
Conditions: Drosophila S2 Gal4-VP16 UAS-luciferase, luminescence, 20 h; series mostly up to 53.6 µM
Potency is read from the fitted curve at half-maximal effect.

Row | Structure (SMILES) | Potency | activity, negative = inhibition
1 | CC(C)Nc1ccc(-n2nc3ccccc3[n+]2[O-])cc1 | 10 µM (active) | –
2 | Cc1cc(C(=O)NCCCc2ccccc2)no1 | inactive | –
3 | O=C(/C=C/c1ccc(Cl)cc1Cl)c1cccnc1 | 6.31 µM (active) | –
4 | O=C(Nc1cccc(F)c1)NC1CCCCCCC1 | inactive | –
5 | Cc1ccccc1N1CCN(C2CCCN(C(=O)c3cn4c(C)cccc4n3)C2)CC1 (stereo not given) | inactive | –
6 | Cc1ccccc1NC(=S)NC(=O)Cc1ccc(Cl)cc1 | 7.08 µM (active) | –
7 | COc1ccc(NS(=O)(=O)c2ccc(Oc3c(C#N)cccc3C#N)cc2)cc1 | 3.98 µM (active) | –
8 | CC(=O)c1ccc(NC(=O)c2ccc(-n3cncn3)c([N+](=O)[O-])c2)cc1 | inactive | –
9 | O=C(NC(=S)Nc1ccccc1N1CCCCC1)c1ccc(F)cc1 | 6.31 µM (active) | –
10 | O=C(CSc1nnc(-c2ccccc2O)o1)NC1CCCCC1 | inactive | –
11 | CCOc1ccccc1NS(=O)(=O)c1c[nH]c(C(=O)OC)c1 | inactive | –
12 | Cc1ccc(NS(=O)(=O)c2ccc(C(C)(C)C)cc2)cn1 | inactive | –
13 | CCC1(C)Cc2c(sc3[nH]c(=S)n(Cc4ccccc4)c(=O)c23)CO1 (stereo not given) | 1.26 µM (active) | –
14 | COc1cccc(NC(=O)C(=O)c2cn(CC(=O)N3CCOCC3)c3ccccc23)c1 | inactive | –
15 | Cc1ccc2cccc(OCCCOc3ccccc3CO)c2n1 | inactive | –
16 | O=C(N/N=C/c1sc(N2CCCCC2)nc1-c1cccs1)c1cccnc1 | 10 µM (active) | –
17 | COc1ccc(C(=O)NC2CC2)cc1OC1CCN(C/C=C/c2ccccc2)CC1 | inactive | –
18 | CC(C)c1ccc(/C=C/C(=O)NNC(=O)c2cccnc2)cc1 | inactive | –
19 | Cc1nnc(SCC(N)=O)n1CC1CCCO1 (stereo not given) | inactive | –
20 | COc1ccc(C2CC(c3ccc([N+](=O)[O-])cc3)=NN2C(C)=O)cc1 (stereo not given) | inactive | –
21 | CCOc1ccc(N(CC(=O)Nc2ccccc2F)S(=O)(=O)c2c(C)[nH]c(=O)[nH]c2=O)cc1 | inactive | –
22 | O=C1C[C@@H](c2ccc3ccccc3c2)N1S(=O)(=O)c1ccccc1[N+](=O)[O-] | inactive | –
23 | C/C(=N\Nc1nc2ccccc2[nH]1)c1cccs1 | 6.31 µM (active) | –
24 | CCOc1ccc(N/C=C/C(=O)c2cc(OC)c(OC)c(OC)c2)cc1 | inactive | –
25 | COC(=O)c1ccc(CNC(=O)c2ccc3oc(C(C)C)nc3c2)cc1 | inactive | –
26 | CCOC(=O)CSc1nnc(NC(=O)C2CC(=O)N(c3ccc(F)cc3)C2)s1 (stereo not given) | inactive | –
27 | COc1ccc(C(C(=O)NC2CCCCC2)N(C(=O)c2snc(C(N)=O)c2N)c2ccccc2OC)cc1 (stereo not given) | inactive | –

Row | Structure (SMILES) | Potency | activity, negative = inhibition
28 | CCOc1ccc(N(CC)S(=O)(=O)c2cccc3nsnc23)cc1 | inactive | –
29 | COc1ccc(NC(=O)c2cc(-c3cc(OC)c(OC)c(OC)c3)nc3ccccc23)c(OC)c1 | inactive | –
30 | Cc1cccc(C(=O)NCC(=O)OCC(=O)N2CC3(C)CC2CC(C)(C)C3)c1 (stereo not given) | inactive | –
31 | COc1cc2c(cc1OC)C(C)N(S(=O)(=O)c1cnc(Cl)c(Cl)c1)CC2 (stereo not given) | inactive | –
32 | COc1ccc(C(=O)Nc2ccccc2C(=O)N/N=C/c2ccc(O)c(OC)c2)cc1 | 0.316 µM (active) | –
33 | Cc1cc2[nH]ncc2cc1NC(=S)NC(=O)c1ccccc1 | inactive | –
34 | N#Cc1cccc(CN2CCC(=O)N([C@H](CO)c3ccccc3)CC2)c1 | inactive | –
35 | CN1C(=O)CN2CCc3ccccc3C2c2cc(Cl)ccc21 (stereo not given) | inactive | –
36 | CC(C)CNS(=O)(=O)c1ccc(CCC(=O)NCc2ccc(Cl)cc2)cc1 | inactive | –
37 | COc1ccc(C(=O)CSc2nnc(COc3ccccc3)n2Cc2ccco2)cc1 | inactive | –
38 | NC(=O)Cc1ccc2c(c1)[nH]c1ccccc12 | inactive | –
39 | CCC1CCCCN1C(=O)CSc1nc2c(c(=O)n1C)SC(C)C2 (stereo not given) | inactive | –
40 | COc1ccc(S(=O)(=O)N2CCSCC2)cc1 | inactive | –
41 | CCNC(=O)N1c2ccccc2Sc2ccccc21 | – | -17% [at 10 µM]
42 | Oc1ccccc1/C=N/n1c(-c2cccs2)n[nH]c1=S | inactive | –
43 | O=S(=O)(c1ccccc1)c1nc(-c2ccccc2)oc1NCCCN1CCOCC1 | inactive | –
44 | Cc1nc(NNC(=O)c2ccccc2)cc(-c2ccccc2)n1 | inactive | –
45 | COc1ccc(OC)c(C(=O)CSc2nnc(-c3cccs3)o2)c1 | 15.8 µM (active) | –
46 | COc1ccc(CC(=O)NCC(=O)N/N=C/c2cc(Br)ccc2OC)cc1 | inactive | –
47 | COCCNc1nc(-n2nc(C)cc2C)nc2sc3c(c12)CCCC3 | 3.16 µM (active) | –
48 | c1cnc(N2CCN(c3ccc4ccccc4n3)CC2)nc1 | inactive | –
49 | COc1ccc(NC(=O)c2sc3nc(C)nc(N4CCN(c5ccccn5)CC4)c3c2C)c(OC)c1 | inactive | –
50 | O=c1[nH]c(N2CCN(Cc3ccc4c(c3)OCO4)CC2)nc2c1CCCC2 | inactive | –
51 | CCOCCCNc1c(CC)c(C)c(C#N)c2nc3ccccc3n12 | inactive | –
52 | Cn1c2ccccc2c(=O)c2c(=O)n(Cc3ccco3)c(COc3ccccc3)nc21 | 17.8 µM (active) | –
53 | Cc1ccc2c(=O)cc(C(=O)NCCc3ccc(S(N)(=O)=O)cc3)oc2c1C | inactive | –
54 | CCc1cccc(C)c1N1C(=O)CN(Cc2ccccc2)C1=S | inactive | –

Row | Structure (SMILES) | Potency | activity, negative = inhibition
55 | O=S1(=O)N=C(N(CCO)/N=C/c2ccccc2F)c2ccccc21 | inactive | –
56 | CCC(=O)Nc1ccc2nn(-c3ccc(F)cc3)nc2c1 | inactive | –
57 | CCOC(=O)c1ccccc1NS(=O)(=O)c1c(C)nc2sccn2c1=O | inactive | –
58 | COc1cc(CN2CCCC(C(=O)c3ccc(SC)cc3)C2)cc(Cl)c1O (stereo not given) | inactive | –
59 | CC(C)(C)NC(=O)NC(=O)COC(=O)C1c2ccccc2Oc2ccccc21 | inactive | –
60 | CN(C)CCCn1c(=O)n(Cc2ccccc2)c(=O)c2c3c(sc21)CCCCC3 | inactive | –
61 | Cc1cc(NC(=O)CCC(=O)N(Cc2ccccc2)C(C(=O)NC2CCCC2)c2ccc(C)o2)no1 (stereo not given) | inactive | –
62 | C#CC(C)(C)NC(=O)c1cnc(-c2ccccc2)nc1-c1ccccc1 | inactive | –
63 | COc1cc(/C=C(\C#N)c2nc3c(s2)CC(C)CC3)ccc1O (stereo not given) | 4.47 µM (active) | –
64 | COCCNc1ccc(-c2n[nH]c(=O)c3ccccc23)cc1[N+](=O)[O-] | inactive | –
65 | COc1cccc(-c2cc(C(=O)N/N=C/c3ccc(OC)c(COC(C)=O)c3)c3ccccc3n2)c1 | inactive | –
66 | CC(C)(C)C1CCC(=NNC(=O)c2ccc(Br)o2)CC1 (stereo not given) | inactive | –
67 | Cn1nccc1C(=O)NC1CCCc2c1cnn2-c1ccccc1F (stereo not given) | 1.41 µM (active) | –
68 | CCC(=C/c1sc2ccc3ccccc3c2[n+]1C)/C=C1\Sc2ccc3ccccc3c2N1C | 1 µM (active) | –
69 | Cc1nnc2n1N=C(c1ccccc1)CS2 | inactive | –
70 | Cc1nn(-c2ccccc2)c(Cl)c1/C=N/NC(=O)c1nn(C)cc1[N+](=O)[O-] | inactive | –
71 | FC(F)(F)Oc1ccc(NC(=S)NCc2ccccc2)cc1 | 11.2 µM (active) | –
72 | CC(C)(c1ccccc1)c1ccc(OCCN2CCCC2)cc1 | inactive | –
73 | CCCOc1ccc(Cc2c(Cl)nc(SC)nc2NC)cc1 | 7.08 µM (active) | –
74 | Cc1csc(-c2coc3cc(O[C@@H]4O[C@H](CO)[C@@H](O)[C@@H](O)[C@H]4O)ccc3c2=O)n1 | 15.8 µM (active) | –
75 | Cc1ccc(S(=O)(=O)NC(=O)c2cccc(C)c2)cc1 | inactive | –
76 | CCN(CC)CCn1c(/N=C/c2cc(Br)ccc2O)nc2ccccc21 | 6.31 µM (active) | –
77 | Cc1ccc(C)c(N2CCN(C(=O)CCCn3c(=O)c4cccn4c4cccnc43)CC2)c1 | inactive | –
78 | CC(NC(=O)CCCC1CCCCC1)c1ccc(S(N)(=O)=O)cc1 (stereo not given) | inactive | –
79 | Cc1cccc(NC(=O)c2cccnc2Cl)n1 | inactive | –
80 | O=C(NCCc1ccccc1)c1ccc(OCCOc2ccccc2)cc1 | inactive | –
81 | COc1ccc(C(=O)N(C)CC(O)c2ccccc2)cc1OC1CCN(C(C)=O)CC1 (stereo not given) | inactive | –

Row | Structure (SMILES) | Potency | activity, negative = inhibition
82 | C/C(=N\Nc1nc(Nc2ccccc2)nc(N2CCOCC2)n1)c1cccs1 | inactive | –
83 | O=C1CC(Sc2ncn[nH]2)C(=O)N1c1ccccc1 (stereo not given) | inactive | –
84 | COc1ccccc1-c1nnc(SCC(=O)Nc2ccccc2)o1 | inactive | –
85 | CCN(C(=O)COc1ccc(C(=O)c2ccccc2)cc1)c1ccccc1 | inactive | –
86 | Cc1cccc(N2CCN(C(=O)CN(C)S(=O)(=O)c3ccc4c(c3)CCC(=O)N4)CC2)c1C | inactive | –
87 | COc1ccc(-n2c(=O)[nH]c3cc(C(=O)NCCc4ccc(OC)c(OC)c4)ccc3c2=O)c(OC)c1 | inactive | –
88 | Clc1ccc(C2CC(c3cccs3)n3ncnc3N2)cc1Cl (stereo not given) | 17.8 µM (active) | –
89 | O=C(NCc1ccco1)c1cccn2c(=O)c3c4c(sc3nc12)CCCC4 | 11.2 µM (active) | –
90 | Cc1ccc2nc(N(CCN(C)C)C(=O)C3=COCCO3)sc2c1 | inactive | –
91 | CC(C)c1cc(C(=O)N/N=C/C(Br)=C/c2ccccc2)n[nH]1 | inactive | –
92 | Cc1cccc(C(=O)Nc2nnc(Cc3c[nH]c4ccccc34)s2)c1 | inactive | –
93 | Cc1c(C)c(C)c2[nH]c(=S)[nH]c2c1C | 10 µM (active) | –
94 | CC(CC(=O)N1CCN(c2ccccc2)CC1)c1ccccc1 (stereo not given) | inactive | –
95 | O=C(c1cccc(Cl)c1)N1CCN(Cc2ccccc2)CC1 | inactive | –
96 | NS(=O)(=O)c1ccc(CCNC(=O)c2nc(CS(=O)(=O)c3ccc(Cl)cc3)no2)cc1 | inactive | –
97 | C=CCSc1nnc(N2C(=O)C(O)=C(C(=O)c3ccco3)C2c2ccc(F)cc2)s1 (stereo not given) | inactive | –
98 | Cc1ccc(C(C)C)cc1OCC(=O)Nc1ccccc1N1CCCC1 | inactive | –
99 | COc1ccc(/C=N/NC(=O)c2ccccc2)cc1OS(=O)(=O)c1ccccc1 | inactive | –
100 | COc1ccc(CCNc2nc(-c3cccc(NC(C)=O)c3)cs2)cc1OC | inactive | –
101 | NC(=O)c1ccc(Nc2ccc3c(c2)CCC3)c([N+](=O)[O-])c1 | inactive | –
102 | O=C(O)/C=C/c1ccc2c(c1)OCCO2 | inactive | –
103 | Cc1ccn(CCC(=O)N2c3ccccc3CC2C)n1 (stereo not given) | inactive | –
104 | C/C(=N\Nc1ncc(Cl)cc1Cl)c1ccc(S(=O)(=O)NCc2ccco2)cc1 | 3.16 µM (active) | –
105 | CC(C)(C)c1cc(C(=O)N/N=C/c2ccc([N+](=O)[O-])s2)n[nH]1 | 12.6 µM (active) | –
